PubChem BioAssay AID1345083 (National Center for Advancing Translational Sciences (NCATS), 2018)
The campaign covered roughly 94,000 compounds. About 6,200 (6.6%) were called active. A call without a number means that no potency is given here. Not shown: some 31% with an inconclusive outcome. Calls come from the whole dose curve; as a rule, active = well fitted inhibition curve with a large enough effect; inconclusive = small, poorly fitted or top-dose-only effect; inactive = flat fitted curve, though single readings scatter. The sample as a whole holds a higher share of actives than the screen did.

Experiment: Cytotoxic Profiling in HEK 293 Cell Line of Diverse Libraries Using Quantitative High-Throughput Screening; note: nearly all actives have a fitted effect of over 60% in size
Conditions: HEK 293 viability, ATP luminescence (CellTiter-Glo), 48-72 h; series mostly up to 115 µM
From the text: Cell-based phenotypic screening is a commonly used approach to discover biological pathways, novel drug targets, chemical probes and high-quality hit-to-lead molecules. Many hits identified from high-throughput screening campaign are ruled out through a series of follow-up potency, selectivity/specificity, and cytotoxicity assays. Prioritization of molecules with little or no cytotoxicity for a more in-depth downstream evaluation influence the future direction of projects, so cytotoxicity profiling of the screening libraries at early stage is essential for increasing the likelihood of candidate success. In this study, we analyzed results from a cell-based cytotoxicity screening campaign, comprising nearly 10,000 compounds in NCATS annotated libraries, and over 100,000 compounds in a diversity library, evaluated in four normal cell lines (HEK 293, NIH 3T3, CRL-7250 and HaCat) and a cancer cell line (KB 3-1, a HeLa subline) with overall screening outcomes, hit rates, pan-activity and selectivity. For the annotated library, we also examined the primary targets and mechanistic pathways regularly associated with cell death. To our knowledge, this is the first study to use high-throughput screening to profile large libraries for cytotoxicity assessment in both normal and cancer cell lines. In summary, the results generated here constitutes a valuable resource for the scientific community and provides insight on identifying cytotoxic compounds with particular mechanisms of action, and prioritizing compounds with suitable cytotoxicity profile for further evaluation.
HEK 293 cells were seeded into white 1536-well plates using a Multidrop Combi peristaltic dispenser (ThermoFisher, Waltham, MA) at a density of 250 cells/well in 5 uL of medium respectively. A pintool (Kalypsys) was used to transfer 23 nL of compound solution to the 1536-well assay plates. After 48 or 72 hr incubation at 37 degree Celsius, 5% CO2 and 95% humidity, 2.5 uL of CellTiter-Glo (Promega) was dispensed into each well using a dispenser (Aspect Automation, St. Paul, MN) with solenoid valves (Lee Valves, Westbrook CT). Plates were left at room temperature for 10 min before imaging the ATP-coupled luminescence using a ViewLux microplate imager (PerkinElmer, Waltham, MA).
Potency is the fitted concentration of half-maximal effect.

SMILES | Potency
CC1CCN(C(=O)c2ccccc2OCC2CCCN(Cc3cncs3)C2)CC1 (stereo not drawn) | inactive
COCc1cccc(C(=O)N2CC[C@@](C)(O)[C@@H](O)C2)n1 | inactive
CN(C)CC1(O)CCC2(CCN(C(=O)c3ccc4ccccc4n3)CC2)CC1 | inactive
CC(=O)N1CCN(C(=O)C[C@@H]2c3nc(NC(=O)c4cccs4)sc3C[C@@H]3[C@](C)(CO)[C@H](O)CC[C@]32C)CC1 | inactive
O=C(NCC(=O)N1CCC(c2ccccc2)CC1)c1ccc(-c2cccc(C(F)(F)F)c2)cc1 | inactive
Cc1ccccc1NC(=O)CN1C(=O)NC(c2ccccc2Cl)C2=C1COC2=O (stereo not drawn) | inactive
CCCNC(=O)CCC1CCN(C(=O)c2ccc(C)cc2)CC1 | inactive
CN(Cc1cccnc1)C(=O)CCC[C@@H]1[C@H]2CCCN3CCC[C@@H](CN1C(=O)c1cccnc1)[C@@H]23 | inactive
O=C1CCN(S(=O)(=O)c2cccc(F)c2)CCCC(C(=O)NCc2ccccc2)CCN1 (stereo not drawn) | inactive
Cc1cnc(C(=O)NC2C[C@H]3CC[C@@H](C2)N3C(=O)c2cc(C)n(C)n2)cn1 (stereo partly drawn) | inactive
COc1ccccc1C(=O)N1CCC2(CC1)CC(=O)c1ccccc1O2 | 112 µM (active)
CNC(=O)c1cc(C)nc2onc(C3CCCN3C(=O)c3ccccc3OC)c12 (stereo not drawn) | inactive
COc1ccc(S(=O)(=O)N2CCc3c(C(=O)NCCc4ccccn4)cccc32)cc1 | 44.7 µM (active)
Cc1cc(S(=O)(=O)N2CCCN(C)c3ccccc32)ccc1F | 79.4 µM (active)
COc1ccc(CNC(=O)C[C@@H]2CCNC[C@@H]2Cc2cc(-c3ccc(C(C)(C)C)cc3)on2)cc1OC | 25.1 µM (active)
O=C(O)CC1(CC(=O)N2CCN3C(=O)c4cc(-c5ccsc5)ccc4NC(=O)[C@H]3C2)CCCC1 | inactive
CN(C)c1ccc(C(=O)N[C@H]2C[C@H]3C(=O)NC[C@@H](CCC(=O)N4CCc5ccccc54)N3C2)cc1 | inactive
Cn1nc(C(=O)N2CCC(N3C(=O)C(O)C34CCCCC4)CC2)c2ccccc21 (stereo not drawn) | inactive
Cc1cc2ncc(C(=O)NCc3cccnc3)cn2n1 | inactive
O=C(Cn1c(=O)oc2ccccc21)NC1CCc2nn(CC3CC3)c(=O)n2CC1 (stereo not drawn) | inactive
CNc1ncc(C(=O)N[C@@H]2COCC[C@@H]2OCc2c(C)noc2C)cn1 | inactive
Cc1cc(C[C@@H]2COC[C@@H]2NC(=O)CCCc2nc(-c3ccco3)no2)on1 | inactive
O=C(NCCc1ccccc1)NC1CCc2nn(CC3CC3)c(=O)n2CC1 (stereo not drawn) | inactive
Cc1nc(-c2ccccc2OC2CN(S(=O)(=O)c3c(C)noc3C)C2)no1 | inactive
O=C(Cc1cc(F)c(F)c(F)c1)N1CCC(Cc2cccc(CO)c2)C1 (stereo not drawn) | inactive

SMILES | Potency
COc1cccc(-c2cn(C3CCN(C(=O)c4ccc(Cl)cc4)CC3)c(=O)[nH]2)c1 | inactive
COC(=O)CCNC(=O)C1c2ccccc2C(=O)N(CC(C)C)C12CCCC2 (stereo not drawn) | inactive
O=C(c1cccnc1)N1CCC(c2nnc(Cn3cccn3)n2C2CC2)CC1 | inactive
Cn1ncc2c(C(=O)NCC(F)(F)F)cc(-c3ccc(C(F)(F)F)cc3)nc21 | inactive
C[S+](=O)([O-])NC1CC2(CCN(Cc3ccc(O)cc3)CC2)c2ccccc21 (stereo not drawn) | inactive
Cc1cnc(C2CC2)n1C1CCN(C(=O)C(C)C)CC1 | inactive
CN(Cc1cccc2ccccc12)C1CCc2ccccc21 (stereo not drawn) | inactive
Cn1ncc2c(C(=O)NCc3ccc(F)cc3)cc(-c3cccc(C(F)(F)F)c3)nc21 | inactive
O=C(c1cc(F)ccc1F)N1CCCC2(C1)NC(=O)N(Cc1ccccc1)C2=O (stereo not drawn) | inactive
Cc1ccc(C(=O)NC2CCN(c3cc(-c4cccs4)[nH]n3)C2)cc1 (stereo not drawn) | inactive
CN1C(=O)c2cccn2CC1C(=O)NC1CCN(Cc2ccccc2)CC1 (stereo not drawn) | inactive
COc1ccc(CN2CCC3(Cc4ccccc4CNC3=O)C2)cc1OC (stereo not drawn) | inactive
CC(C)C1=NOC2(CCN(C3CCCCC3)CC2)C1 | inactive
CC(C)(C)c1ccnc(N[C@H]2CO[C@H]3[C@@H]2OC[C@@H]3NC(=O)CC2(CC(=O)O)CCCC2)n1 | inactive
COCc1nc(C2CCN(C(=O)c3ccoc3)C2)no1 (stereo not drawn) | inactive
CNc1nc(N2CC[C@H](N3CCN(C)CC3)[C@H](CCC(=O)O)C2)ncc1F | inactive
CC(C)(CC(=O)O)CC(=O)N[C@H]1CO[C@H]2[C@@H]1OC[C@@H]2Nc1nccc(-c2ccc3c(c2)OCO3)n1 | inactive
COCC(=O)Nc1ccc2c(c1)CN(Cc1ccccc1F)C(=O)C(C)O2 (stereo not drawn) | inactive
O=C(NCc1ccc(Cl)nc1)c1cn2c(n1)CN(C(=O)c1cccnc1)CC2 | inactive
Cc1nc(CCNS(=O)(=O)Cc2cccc(Cl)c2)no1 | inactive
CN(CC1CCOC1)C(=O)c1ccccc1Br (stereo not drawn) | inactive
O=C(C[C@@H]1CCNC[C@@H]1Cc1cc(-c2ccc(F)cc2)on1)NCCN1CCOCC1 | inactive
CN(CCNC(=O)C1CCCN(S(C)(=O)=O)CCC(=O)NCC1)C1CCCCC1 (stereo not drawn) | inactive
O=C1c2cnc(-c3ccc(O)c(F)c3)nc2OCCN1Cc1ccccc1 | inactive
CC(C)(Oc1nn(Cc2cccc(Cl)c2)c2ccccc12)C(=O)Nc1cccnc1 | 35.5 µM (active)

SMILES | Potency
CN(CCc1ccccn1)[C@@H]1[C@H](O)[C@H](CO)O[C@@H]1CNC1CCOCC1 | inactive
COCCn1c(=O)n([C@H]2CCCN(C(=O)c3cc(C)n(C)n3)C2)c2ncccc21 | inactive
O=C(c1ccccc1Cl)N1CCCN(c2cc(-c3ccc(F)cc3)[nH]n2)CC1 | 44.7 µM (active)
CC(=O)NC1(C)CCN(Cc2cccc(-c3ccc(C(=O)c4ccccc4)cc3)c2)C1 (stereo not drawn) | 39.8 µM (active)
Cc1cc2cccc(-c3nc(C4CCOC4)nn3CC(=O)O)c2o1 (stereo not drawn) | inactive
Cc1ccc(N2CCN(C(=O)c3ccc4c(c3)N(C)C3CCCCCN3C4=O)CC2)cc1 (stereo not drawn) | 39.8 µM (active)
COc1ccc(Cl)cc1S(=O)(=O)N1CCCC(CNC(=O)c2ccco2)C1 (stereo not drawn) | inactive
CCN1CCCCC12Cc1ccccc1CN(S(C)(=O)=O)C2 (stereo not drawn) | inactive
Cc1noc2c(NC3CCCCC3)cc(-c3ccsc3)nc12 | 89.1 µM (active)
O=C(C1CCCN(Cc2cccc(-c3ccc(F)cc3F)c2)C1)N1CCCCC1 (stereo not drawn) | 31.6 µM (active)
O=C1Nc2ccc(-c3ccccc3)cc2C(=O)N2C[C@H](O)C[C@@H]12 | inactive
Cc1cnc(C)n1CCN | inactive
O=C1CCN(C(=O)C2CCN(S(=O)(=O)Cc3ccccc3)CC2)CCCCCCN1 | inactive
Cc1ccc(CN2CCOC[C@H]2c2ncc(-c3cccc(F)c3)[nH]2)cc1 | 70.8 µM (active)
O=C(c1ccncc1)N1CCN(c2ccc(Cl)nn2)C(=O)C1 | inactive
COCCOC1CCOC2(CCN(C(=O)C3(c4ccc(OC)cc4)CC3)CC2)C1 (stereo not drawn) | inactive
CCN1CCN(C(=O)c2ccc3nnc(Cc4ccc(Cl)cc4)n3c2)CC1 | inactive
CC(C)S(=O)(=O)N1CCC(c2nnc3n2CCNC3)CC1 | inactive
O=C(c1ccccc1)N1Cc2ccccc2CC2(CCCN2CC2CCNC2)C1 (stereo not drawn) | 79.4 µM (active)
c1ccc2c(CN3CCC[C@H]3c3nc(-c4ccnc(N5CCOCC5)c4)no3)c[nH]c2c1 | 89.1 µM (active)
CCOCC(=O)Nc1nn(-c2cccc(F)c2)c2cccc(N3CCOC3=O)c12 | inactive
CCn1cc(S(=O)(=O)N2C[C@@H](Oc3ccccc3)C[C@@H]2C(=O)N2CCOCC2)cn1 | inactive
Cc1ccc(CN2CCOCCNC(=O)CC2)o1 | inactive
CC(C)CCN(C1CCOCC1)C1CCN(Cc2cccnc2)CC1 | inactive
N#Cc1cccc(NC(=O)O[C@@H]2CO[C@H]3[C@@H]2OC[C@@H]3Nc2nccc(-c3ccccc3)n2)c1 | 22.4 µM (active)

SMILES | Potency
O=c1n(CCN2CCN([S+](=O)([O-])c3ccccc3)CC2)nc2n1CCCC2 | inactive
Cc1nn(CCC#N)c(C)c1[C@@H]1C=C[C@@H](NS(=O)(=O)c2ccccc2)C1 | inactive
O=C(NCc1ccccc1Cl)c1cn2cc(-c3ccc(C(F)(F)F)cc3)sc2n1 | inactive
O=C(NCCc1ccccc1)N1CCCCCC1CN1CCOCC1 (stereo not drawn) | inactive
CCOc1ccc(NC(=O)c2ccc3c(c2)N(C)C2CCCN2C3=O)cc1 (stereo not drawn) | inactive
COc1ccccc1NC(=O)C1c2ccccc2C(=O)N(CC(C)C)C12CCCC2 (stereo not drawn) | 70.8 µM (active)
COc1ccc([C@@H](NC(=O)Cc2c(F)cccc2Cl)C2CC(O)C2)cn1 (stereo partly drawn) | inactive
O=C(NC[C@H]1O[C@@H](CO)[C@@H](O)[C@H]1N1CCN(c2ccccc2)CC1)c1ccccc1Cl | inactive
COc1cccc(NC(=O)N[C@H]2CCN(C(=O)C=C(C)C)[C@@H]2C(=O)N[C@@H](Cc2cccs2)C(N)=O)c1 | inactive
COCC(=O)N[C@H]1CC(C)(C)[C@@H]2C[C@@](C)(O)CC[C@]12CCC(=O)N1CCN(c2ccccc2OC)CC1 | inactive
Cc1ccccc1CN1CCc2ncc(C(=O)NCCOc3ccccc3)n2CC1 | 79.4 µM (active)
CNC(=O)[C@H]1C[C@H](Oc2cccnc2)CN1C(=O)NCCc1ccccc1 | inactive
CC(C)CN1C(=O)c2cccn2CC1C(=O)NC1CCS(=O)(=O)C1 (stereo not drawn) | inactive
CN(C)C(=O)c1cccnc1OC1CCN(S(=O)(=O)c2ccc(F)c(F)c2)C1 (stereo not drawn) | inactive
COc1ccc(-c2ccc(C(=O)N3CCN(C(=O)c4ccccc4OC)CC3)cc2)nn1 | inactive
O=C(Cc1cccc(Cl)c1)N1CCC2(CN[S+](=O)([O-])c3cccnc3O2)C1 (stereo not drawn) | inactive
CC1=C[C@@H](CN(C)CCc2ccccn2)[C@H](C(C)C)C[C@H]1Cc1nnc(-c2ccccc2F)o1 | 44.7 µM (active)
CCc1noc(-c2cccn3c(CNC(=O)c4cccc(Cl)c4)nnc23)n1 | inactive
CC(=O)N1CC2(CCN(CCCn3ccnc3C)CC2)CC1C(=O)O (stereo not drawn) | inactive
COC(=O)[C@H](CC1CCCCC1)NC(=O)[C@@H]1CN(C(=O)c2ccc(N(C)C)cc2)CCN1C(C)=O | inactive
CN1Cc2ncnc(N3CCCCC3)c2CN(c2ccccc2)C1=O | inactive
Cc1cccc(-c2cc(C3CCN(S(=O)(=O)c4cccc(C#N)c4)CC3)[nH]n2)c1 | 25.1 µM (active)
c1c[nH]c(CNC[C@H]2Cn3ccnc3CO2)n1 | inactive
